High-throughput results from PubChem.
Cruzain inh noDet: blocks cruzain activity in detergent-free assay | Potency, µM, without a hit: max response, negative = inhibition, most hits filed as inhibitors | P25779 | 200,000 tested, 2.3% active | purified cruzain, Z-FR-AMC fluorescence, no detergent | AID 1476;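 note: plate controls were enzyme without inhibitor for no effect and buffer without enzyme for full effect; nearly all actives have a fitted effect of over 40% in size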
Target sequence (P25779 123-467 limits assumed): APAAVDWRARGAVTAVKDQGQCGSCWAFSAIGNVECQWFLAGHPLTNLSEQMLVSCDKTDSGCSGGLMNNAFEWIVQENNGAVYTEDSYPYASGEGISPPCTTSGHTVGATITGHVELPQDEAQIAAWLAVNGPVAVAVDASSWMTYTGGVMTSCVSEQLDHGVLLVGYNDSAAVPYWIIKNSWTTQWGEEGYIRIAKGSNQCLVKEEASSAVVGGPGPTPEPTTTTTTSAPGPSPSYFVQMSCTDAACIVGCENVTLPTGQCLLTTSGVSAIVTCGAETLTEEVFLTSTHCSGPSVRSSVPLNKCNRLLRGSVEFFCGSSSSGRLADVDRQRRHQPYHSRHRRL
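Purified cruzain at 1.5 nM, pre-incubated 15 min with compound at room temperature in 100 mM sodium acetate pH 5.5, 5 mM DTT, 0.00005% Triton X-100. Reaction started with 2 uM Z-FR-AMC; AMC fluorescence increase over 60 s gives rate.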
Cruzain inh Det: cruzain (T. cruzi) inhibition with detergent. P25779. AID 1478. purified cruzain, Z-FR-AMC fluorescence, 0.01% Triton. 200,000 tested, 0.43% active. Potency, µM, for inactives: max response, negative = inhibition, hits mostly inhibitors;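 note: plate controls were neutral wells for no effect and buffer without enzyme for full effect; nearly all actives have a fitted effect of over 40% in size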
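Purified cruzain (1.5 nM final) was preincubated with compounds for 15 min at room temperature in 100 mM sodium acetate pH 5.5, 5 mM DTT, 0.01% Triton X-100. Reaction started with 2 uM Z-FR-AMC; AMC fluorescence change over 60 s gave activity.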
* marks the source's active call; other numbers are inactive results; ? = inconclusive; ! = repeats disagree. Most compounds without a hit are left out; they make up all but 2.4% or so of the library. Calls come from the whole dose curve; as a rule, active = well fitted curve in the direction sought with a large enough effect; inconclusive = small, poorly fitted or top-dose-only effect, or another doubt; inactive = no such curve, though single readings can be large; an effect the other way counts as inactive or inconclusive. Potency is the fitted concentration of half-maximal effect.

SMILES	Cruzain inh noDet	Cruzain inh Det
CCCC(=O)Cl	-5.5%	2.1%
CCOC(=O)c1c(C)n(S(=O)(=O)c2ccc(C)cc2)c2ccc(NS(=O)(=O)c3ccc(C)cc3)cc12	3.98µM*	-1.6%
O=S(=O)(c1ccc(-c2csc(Nc3ccc(F)cc3)n2)cc1)N1CCCC1	?	-3.3%
COc1cc(/C=N\Nc2ccc([N+](=O)[O-])cc2)ccc1OCC(=O)Nc1ccc(C)c(C)c1	3.98µM*	0.4%
CCCc1nnc(NC(=O)Nc2ccccc2Cl)s1	-12.1%	-1.6%
O=C(NCCc1cccc(Cl)c1)c1ccc(Cl)c([N+](=O)[O-])c1	-17.9%	-5.5%
CCOC(=O)CC1C(=O)NCCN1C(=O)c1cc2c(=O)n3ccccc3nc2s1 (configuration not stated)	0.4%	22.4µM*
CCn1c(=O)cc(OCC(=O)N(C)c2cc(Cl)ccc2C)c2ccccc21	4.2%	-0.7%
CCOC(=O)c1c(NC(=O)CSc2nc3cc(Cl)ccc3s2)sc(C(C)=O)c1C	15.8µM*	-6.1%
COc1ccc(OC)c(C2C(C(=O)Nc3ccc(C)cc3C)=C(C)Nc3c(C(=O)Nc4ccc(F)cc4)cnn32)c1 (configuration not stated)	?	-5.8%
CCc1ccc(N2C(=O)CSC23C(=O)N(Cc2cccc(F)c2)c2ccccc23)cc1 (configuration not stated)	-3.9%	0.4%
CN(c1ccccc1)S(=O)(=O)c1ccc(NC(=S)NC(=O)c2ccccc2)cc1	?	1.8%
CCCCCc1c2c(cc(O)c1C(=O)O)OC(=O)c1c(cc(OC)cc1C(=O)CCCC)O2	29.4%	-20.4%
Cn1c(N)c(C(=O)COC(=O)c2cc(-c3ccccc3)nc3ccccc23)c(=O)n(C)c1=O	?	0.1%
O=c1c2ccccc2nc(CSc2ncnc3nc[nH]c23)n1-c1ccccc1	-13.4%	4.9%
CCc1ccc(CNC(=O)c2sc3ncccc3c2-n2c(C)ccc2C)cc1	-4.8%	-10.3%
CCCCc1ccc(NS(=O)(=O)c2cc3c4c(c2)CC(=O)N4CCC3)cc1	22.5%	-14.7%
COc1ccc(N2CCC(CNC(=S)Nc3cccc(OC)c3)C2)cc1 (configuration not stated)	31.6µM*	-7.6%
COC(=O)c1ccccc1NC(=O)Cc1nc(-c2ccccc2)sc1-c1ccc(C)cc1	25.1µM*	-4.0%
Cc1cccc(NC(=O)c2oc3ccccc3c2NC(=O)Cc2coc3cc(C)cc(C)c23)c1	-9.6%	-0.5%
Cc1ccc(C)c(N2CCN(c3nc4ccccc4c4nc(-c5cccnc5)nn34)CC2)c1	3.9%	0.5%
CC(=O)N1CC=C2C(C#N)=C(N)C(C#N)(C#N)C(CCc3ccccc3)C2C1 (configuration not stated)	7.0%	-4.3%
COc1cc(C2C(=O)N(C3CCCCCC3)CC(=O)N2CCC2=CCCCC2)ccc1OC(C)C (configuration not stated)	7.6%	1.4%
COc1ccc(CCNC(=O)CSc2nc(-c3ccc(F)cc3)cc(C(F)(F)F)n2)cc1OC	1.2%	-1.5%
O=C(O)[C@@H](Br)[C@H](Br)C(=O)O	9.7%	0.9%
SMILES	Cruzain inh noDet	Cruzain inh Det
Cc1cccc(NC(=O)NCc2ccc3c(c2)cc(C)n3C)c1	7.94µM*	5.7%
CC(/C=N/NC(=O)c1cc(-c2ccc(Cl)cc2)nc2ccccc12)=C\c1ccco1	7.94µM*	-2.0%
Cc1cc(NC(=O)N2CC=C(c3c[nH]c4ccccc34)CC2)ccc1Br	?	-11.8%
CCSc1nc(-c2ccc(OC)cc2)cc(-c2ccccc2)c1C#N	-13.6%	-0.6%
O=C(c1ccccc1)c1c2c(cc3sc4ccccc4[n+]13)-c1cccc3cccc-2c13	25.1µM*	-23.3%
CC1=C(\C=C/C(C)=C/C=C\C(C)=C\C(=O)O)C(C)(C)CCC1	?	-3.9%
Cc1ccc2ncc(C(=O)c3ccc(C)c(C)c3)c(S(=O)(=O)c3ccc(F)cc3)c2c1	?	-6.2%
O=C(Nc1nnc(SCc2ccc(Cl)cc2)s1)c1ccco1	?	5.7%
O=C(NCCc1nc2ccccc2[nH]1)c1ccco1	12.6µM*	-24.1%
O=C(CSc1nc(O)cc(=O)n1-c1ccccc1)Nc1ccc2c3c(cccc13)CC2	?	25.1µM*
COc1ccc(-c2nc(C)c(CCNC(=O)c3cccc(C)c3)s2)cc1OC	?	-7.1%
Cc1ccc(-n2ncc3c(NCCCN(C)C)ncnc32)cc1Cl	-5.7%	-0.8%
Cc1ccc(/C=C/c2onc(C)c2S(=O)(=O)N2CCC(C(=O)N(CCC(C)C)Cc3ccco3)CC2)cc1	-14.8%	0.2%
Cc1ccc(-n2nnnc2SCC(=O)Nc2nc(-c3ccc(F)cc3)cs2)cc1C	?	3.5%
CC(C)(C)Nc1nc(N2CCCC2)nc(N2CCCC2)n1	8.5%	3.0%
Cc1ccc(CSC2=Nc3ccccc3C3=NC(CCC(=O)NC4CCCCC4)C(=O)N23)cc1 (configuration not stated)	-7.3%	4.3%
Cc1ccc(CN2C(=O)C(=O)c3cc(Br)cc(C)c32)cc1	-29.0%	-2.7%
O=C(COc1ccc(Cl)cc1)Nc1nnc(-c2ccc3c(c2)CCCC3)o1	7.94µM*	1.2%
COc1ccc(Cl)cc1C(=O)NNC(=S)NC(=O)c1cc(-c2ccc(Cl)cc2)nc2ccccc12	3.16µM*	0.4%
O=C(COC(=O)/C=C/c1ccccc1)Nc1cc(C(F)(F)F)ccc1N1CCOCC1	-1.5%	-1.8%
COc1ccc(OC)c(NC(=O)Cn2c(=O)c3cccn3c3ccccc32)c1	-19.9%	-6.0%
COc1ccc(CC(=O)Nc2ccc(-c3noc(-c4ccc(Cl)cc4)n3)cc2)cc1	3.98µM*	-7.6%
COc1cccc(Cn2c(CNC(=O)C(C)C)nc3cccnc32)c1	-13.7%	-0.8%
O=C(CSc1ccc2ccccc2n1)Nc1nsc(-c2ccc(Cl)cc2)n1	31.6µM*!	-0.2%
CC1=C(c2ccc(C)cc2)S(=O)(=O)N(Cc2ccc(C(=O)Nc3ccc(C)c(F)c3)cc2)C1=O	20µM*	-2.0%
SMILES	Cruzain inh noDet	Cruzain inh Det
O=C(CCn1c(=O)c2cccn2c2ccc(F)cc21)NCCc1ccccc1Cl	4.8%	-0.2%
Cc1sc(NC(=O)c2cc(-c3ccc(Cl)cc3)nc3ccccc23)c(C(N)=O)c1C	12.6µM*	-3.9%
COc1ccc(C(=O)NCC(c2ccc(N(C)C)cc2)N2CCc3ccccc32)cc1 (configuration not stated)	12.6µM*	?
Cc1cc(C)c(OCC(=O)N(Cc2ccc(N(C)C)cc2)Cc2ccco2)c(C)c1	?	-11.2%
COc1ccc2c(c1)C(=O)[C@@H](OC(=O)NS(=O)(=O)c1ccc(F)cc1)[C@H](c1ccc(OC)c(Br)c1)O2	-1.4%	-0.4%
CCOc1ccc(C(=O)c2c(N)c(-c3nc(-c4ccc(OCC)cc4)cs3)c3ccccn23)cc1	-19.1%	-1.8%
COc1ccc(-c2cc(=O)n(-c3ccc([N+](=O)[O-])cc3)[nH]2)cc1	?	-4.6%
COc1ccc(N(Cc2ccccc2)S(=O)(=O)c2cccc(C(=O)NC3=NCCS3)c2)cc1	25.1µM*	3.9%
CCOc1ccc(N2CC(NC(=O)Cc3ccccc3)CC2=O)cc1 (configuration not stated)	-8.1%	-1.2%
CCOC(=O)c1c(NC(=O)c2cc(-c3ccccc3OC)on2)sc(C)c1C	-3.3%	-1.6%
CC(=O)C1=C(C)NC(SCC(=O)c2ccc(C)cc2)=C(C#N)C1c1ccco1 (configuration not stated)	-29.1%	-15.2%
Cc1ccc(-c2csc(Cc3nc(-c4cc5ccccc5oc4=O)cs3)n2)cc1	6.31µM*	2.2%
O=C(CCSCc1cnn(-c2ccccc2)c1-n1cccc1)NCc1ccccc1Cl	-7.0%	-6.6%
Oc1ccc(C=Nc2ccc3ncccc3c2)c(O)c1	15.8µM*	-9.0%
O=C(COC(=O)/C=C/c1ccc2c(c1)OCO2)Nc1ccc(S(=O)(=O)N2CCCC2)cc1	31.6µM*	-8.9%
COC(=O)c1ccccc1NC(=O)CN1C(=O)C2CCCN2c2ncc(Cl)cc21 (configuration not stated)	10µM*	-1.8%
